Experimental data published in PubChem BioAssay AID1159580 (chemical genetic matrix, 2015).
In all, about 5,500 compounds went through this assay and about 2,000 (36%) were called active. Roughly 18% stayed inconclusive and do not appear here. Rule as the data show it: active = normalized growth mostly below about 0.91 (no sharp cut-off); inconclusive = no clear call, values can overlap the other calls; inactive = mostly above about 0.92. Some of the results follow.

Experiment: chemical genetic growth profiling, strain panel (AID 1159580);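 also: tested at 20 µM; growth read once vehicle control cultures reached saturation at 30 °C; 1 = growth at the plate median or of vehicle wells; lower values mean less growth of the strain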
Settings: growth OD

Measured: normalized growth

Cc1c(N(C)CS(=O)(=O)O)c(=O)n(-c2ccccc2)n1C
inactive: S. cerevisiae deletion strains, locus YJR075W, strain HOC1, hits give low values 1 | S. cerevisiae deletion strains, locus YKL009W, strain mrt4, hits give low values 1.03 | S. cerevisiae deletion strains, locus YKL068W, hits give low values 0.998 | S. cerevisiae deletion strains, locus YKL085W, strain MDH1 (second series), hits give low values 0.99 | S. cerevisiae deletion strains, locus YKL085W, strain MDH1, hits give low values 0.99 | S. cerevisiae deletion strains, locus YKL160W, strain elf1, hits give low values 1.02 | S. cerevisiae deletion strains, locus YKL190W, strain CNB1, hits give low values 1.01 | S. cerevisiae deletion strains, locus YKR001C, strain vps1, hits give low values 1.01 | S. cerevisiae deletion strains, locus YKR026C, strain gcn3, hits give low values 1.01 | S. cerevisiae deletion strains, locus YKR091W, strain srl3, hits give low values 1.01 | S. cerevisiae deletion strains, locus YLL001W, strain dnm1, hits give low values 1.01 | S. cerevisiae deletion strains, locus YLL026W, hits give low values 1.01 | S. cerevisiae deletion strains, locus YLL041C, strain sdh2, hits give low values 1 | S. cerevisiae deletion strains, locus YLR027C, strain aat2, hits give low values 1.01 | S. cerevisiae deletion strains, locus YLR039C, strain RIC1, hits give low values 0.92 | S. cerevisiae deletion strains, locus YLR058C, strain SHM2, hits give low values 0.987 | S. cerevisiae deletion strains, locus YLR102C, strain apc9, hits give low values 0.984 | S. cerevisiae deletion strains, locus YLR113W, strain HOG1, hits give low values 0.996 | S. cerevisiae deletion strains, locus YLR221C, strain rsa3, hits give low values 1.01 | S. cerevisiae deletion strains, locus YLR258W, strain gsy2, hits give low values 1.01 | S. cerevisiae deletion strains, locus YLR262C, strain YPT6 (second series), hits give low values 0.999 | S. cerevisiae deletion strains, locus YLR262C, strain YPT6, hits give low values 0.962 | S. cerevisiae deletion strains, locus YLR268W, strain sec22, hits give low values 0.992 | S. cerevisiae deletion strains, locus YLR320W, strain mms22, hits give low values 1.03 | S. cerevisiae deletion strains, locus YLR330W, strain CHS5, hits give low values 0.993 | S. cerevisiae deletion strains, locus YLR342W, strain FKS1 (second series), hits give low values 0.961 | S. cerevisiae deletion strains, locus YLR342W, strain FKS1, hits give low values 1.02 | S. cerevisiae deletion strains, locus YLR357W, strain rsc2, hits give low values 1.03 | S. cerevisiae deletion strains, locus YLR370C, strain arc18, hits give low values 1 | S. cerevisiae deletion strains, locus YLR371W, strain rom2, hits give low values 0.977 | S. cerevisiae deletion strains, locus YLR384C, strain iki3, hits give low values 1.01 | S. cerevisiae deletion strains, locus YLR418C, strain cdc73, hits give low values 0.948 | S. cerevisiae deletion strains, locus YML016C, strain PPZ1, hits give low values 0.99 | S. cerevisiae deletion strains, locus YML032C, strain rad52, hits give low values 0.999 | S. cerevisiae deletion strains, locus YML120C, strain ndi1, hits give low values 1.01 | S. cerevisiae deletion strains, locus YML124C, strain tub3, hits give low values 0.988 | S. cerevisiae deletion strains, locus YMR058W, strain fet3, hits give low values 1.01 | S. cerevisiae deletion strains, locus YMR078C, strain ctf18, hits give low values 0.978 | S. cerevisiae deletion strains, locus YMR125W, strain sto1, hits give low values 1.02 | S. cerevisiae deletion strains, locus YMR129W, hits give low values 1 | S. cerevisiae deletion strains, locus YMR205C, strain PFK2, hits give low values 1.02 | S. cerevisiae deletion strains, locus YMR223W, strain ubp8, hits give low values 0.962 | S. cerevisiae deletion strains, locus YMR231W, strain pep5, hits give low values 1.02 | S. cerevisiae deletion strains, locus YMR263W, strain SAP30, hits give low values 1.01 | S. cerevisiae deletion strains, locus YMR307W, strain GAS1, hits give low values 0.906 | S. cerevisiae deletion strains, locus YNL067W, strain RPL9B, hits give low values 1.01 | S. cerevisiae deletion strains, locus YNL071W, strain lat1, hits give low values 1.02 | S. cerevisiae deletion strains, locus YNL183C, strain NPR1, hits give low values 0.924 | S. cerevisiae deletion strains, locus YNL209W, strain ssb2, hits give low values 1.02 | S. cerevisiae deletion strains, locus YNL233W, strain BNI4, hits give low values 1 | S. cerevisiae deletion strains, locus YNL248C, strain rpa49, hits give low values 1.02 | S. cerevisiae deletion strains, locus YNL250W, strain rad50, hits give low values 0.969 | S. cerevisiae deletion strains, locus YNL271C, strain bni1, hits give low values 0.992 | S. cerevisiae deletion strains, locus YNL298W, strain CLA4, hits give low values 0.993 | S. cerevisiae deletion strains, locus YNL307C, strain MCK1, hits give low values 0.987 | S. cerevisiae deletion strains, locus YNL322C, strain KRE1 (second series), hits give low values 1.01 | S. cerevisiae deletion strains, locus YNL322C, strain KRE1, hits give low values 0.998 | S. cerevisiae deletion strains, locus YNR049C, strain mso1, hits give low values 1 | S. cerevisiae deletion strains, locus YNR052C, strain pop2, hits give low values 0.985 | S. cerevisiae deletion strains, locus YOL006C, strain TOP1, hits give low values 1.14 | S. cerevisiae deletion strains, locus YOL012C, strain htz1 0.803 | S. cerevisiae deletion strains, locus YOL147C, strain pex11, hits give low values 0.985 | S. cerevisiae deletion strains, locus YOR001W, strain rrp6, hits give low values 1.01 | S. cerevisiae deletion strains, locus YOR061W, strain CKA2, hits give low values 0.989 | S. cerevisiae deletion strains, locus YOR069W, strain VPS5, hits give low values 0.984 | S. cerevisiae deletion strains, locus YOR070C, strain gyp1, hits give low values 1.01 | S. cerevisiae deletion strains, locus YOR080W, strain dia2, hits give low values 1.01 | S. cerevisiae deletion strains, locus YOR083W, strain WHI5, hits give low values 1.02 | S. cerevisiae deletion strains, locus YOR106W, strain vam3, hits give low values 1.03 | S. cerevisiae deletion strains, locus YOR136W, strain idh2, hits give low values 0.986 | S. cerevisiae deletion strains, locus YOR144C, strain elg1, hits give low values 0.989 | S. cerevisiae deletion strains, locus YOR184W, strain ser1, hits give low values 1.03 | S. cerevisiae deletion strains, locus YOR231W, strain MKK1, hits give low values 0.996 | S. cerevisiae deletion strains, locus YOR265W, strain rbl2, hits give low values 1.01 | S. cerevisiae deletion strains, locus YOR270C, strain vph1, hits give low values 1.05 | S. cerevisiae deletion strains, locus YOR290C, strain snf2, hits give low values 1.01 | S. cerevisiae deletion strains, locus YOR316C, strain cot1, hits give low values 0.981 | S. cerevisiae deletion strains, locus YPL051W, strain arl3, hits give low values 1.01 | S. cerevisiae deletion strains, locus YPL055C, strain LGE1, hits give low values 1.05 | S. cerevisiae deletion strains, locus YPL078C, strain atp4, hits give low values 1.02 | S. cerevisiae deletion strains, locus YPL106C, strain sse1, hits give low values 1.02 | S. cerevisiae deletion strains, locus YPL240C, strain hsp82, hits give low values 1.01 | S. cerevisiae deletion strains, locus YPL256C, strain CLN2, hits give low values 1.01 | S. cerevisiae deletion strains, locus YPR119W, strain clb2, hits give low values 0.986 | S. cerevisiae deletion strains, locus YPR141C, strain kar3, hits give low values 0.981 | S. cerevisiae deletion strains, locus YPR163C, strain tif3, hits give low values 1.01 | S. cerevisiae deletion strains, locus YPR167C, strain met16, hits give low values 0.977 | S. cerevisiae deletion strains, strain wtn01, hits give low values 0.986 | S. cerevisiae strains, strain wild type, hits give low values 0.995
